# LGR2 inh: inhibitors of bursicon-induced Drosophila LGR2 receptor cAMP signaling | AID 720647 | HEK293 LGR2, CRE-luciferase, bursicon-stimulated, 4 h | 380,000 compounds, 0.35% hits | inhibition, % at 9.99 µM;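 active means drop in luminescence signal, shown as inhibition above about 50% in the replicate tests, limit read from the data, passing the limit was not always enough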;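 further: agonist challenge used bursicon conditioned medium at about half maximal strength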
# TROY signal inh: blocks TROY-dependent signaling in reporter cells; AID 1347056; inhibition, % at 10 µM; Q293 LMP1-TROYcd NF-kB luciferase reporter, 4 h; 360,000 compounds, 0.98% hits;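 active means compounds whose plate-normalised and pattern-corrected inhibition of the luciferase reporter signal at the single screening dose is 50% or more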
# HSP90 inh: HSP90 refolding inhibition in rabbit reticulocyte lysate; luciferase refolding luminescence, 3 h; inhibition, % at 5.6 µM; 290,000 compounds, 0.91% hits;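 active means inhibition above the screen-wide mean plus 3 SD, computed separately per campaign, cut at about 16% in these data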;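 further: 0% = DMSO wells and 100% = 60 µM geldanamycin wells; inhibitors lower the luminescence because luciferase stays unfolded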
# aDG glyco up: increases alpha dystroglycan glycosylation; 360,000 compounds, 0.22% hits; activation, % at 10 µM; Pro5-aDG cells, alpha-DG glycosylation AlphaScreen (IIH6); 0% Pro5, 100% B10-LARGE cell signal;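 active means activation of at least 8% versus controls, or a plate z-score of at least 8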;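 further: Pro5 are CHO cells carrying HIG-tagged alpha-DG that lacks glycosylation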
# EBV LMP1 NFkB: reduces LMP1-driven NF-kappaB luciferase signal | LMP1-induced NF-kappaB luciferase reporter cells, luminescence | inhibition, % at 12.5 µM | 350,000 compounds, 0.69% hits; in the data active means inhibition above about 41%;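 further: 0% = neutral control wells and 100% = reference inhibitor control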
# TWEAK-Fn14 inh: blocks TWEAK-Fn14 interaction in a reporter cell assay. 360,000 compounds, 2% hits. AID 1159606. TWEAK-stimulated Fn14 reporter cells, luciferase luminescence, 8 h. inhibition, % at 10 µM; in the data active means inhibition above about 50%
# Numbers without * were called inactive; x = no result given. Most compounds without a hit are left out; they make up all but 2.6% or so of the library.
SMILES,LGR2 inh,TROY signal inh,HSP90 inh,aDG glyco up,EBV LMP1 NFkB,TWEAK-Fn14 inh
Oc1ccc(CCNc2ncnc3ccc(Cl)cc23)cc1,24,56*,-1,2,20,94*
COc1ccc(OC)c(C(=O)c2coc3ccc(OC(C)=O)cc23)c1,-29,-54,1,0,1,-23
CCOc1ccccc1N1CCN(c2ncnc3scc(-c4ccc(OC)cc4)c23)CC1,43,59*,7,0,17,40
O=C1C=C(Nc2ccc(O)cc2)C(=O)c2ccccc21,-51,-23,11,0,3,10
O=C(OCCC12CC3CC(CC(C3)C1)C2)c1ccc(NCc2cc(O)ccc2O)cc1,-22,-3,x,0,-25,98*
Nc1c(C(=O)Nc2nccs2)sc2nc(-c3cccs3)cc(C(F)(F)F)c12,x,-5,1,0,-3,-10
C[C@H](CO)N1C[C@H](C)[C@H](CN(C)C(=O)Nc2cccc3ccccc23)Oc2ncc(-c3cccc(C(F)(F)F)c3)cc2C1=O,3,x,x,x,x,x
COc1cc(OC)cc(C2=Cc3ccccc3C(CC(C)=O)N2c2ccc(C#CC3(O)CCCCC3)cc2)c1 (stereo not drawn),-22,36,x,0,x,52*
CCCC(NS(=O)(=O)c1ccc(-c2ccc(=O)[nH]n2)s1)c1cccs1 (stereo not drawn),-12,35,-1,0,-13,58*
COc1cc(/C=N/NC(=O)c2sc(N)c(C#N)c2C)ccc1O,-10,8,2,0,-29,52*
COc1ccc(S(=O)(=O)N(C)C[C@@H]2OCCCC[C@@H](C)Oc3ccc(NS(=O)(=O)c4ccccc4)cc3C(=O)N([C@H](C)CO)C[C@H]2C)cc1,-18,x,x,x,x,x
Cc1ccc(NC(=O)Nc2cccnc2)cc1NC(=O)Nc1cccnc1,27,9,4,0,2,58*
CN(C)c1ccc(Nc2nc(N)c([N+](=O)[O-])c(N3CCOCC3)n2)cc1,23,70*,1,-1,3,26
CCc1cc2c(N3CCN(c4ccccc4)CC3)ncnc2s1,8,20,1,2,44*,61*
C/C=C/c1ccc([C@H]2[C@@H](CO)N(C(C)=O)[C@@H]2CN(CCC)C(C)=O)cc1,8,x,x,x,x,x
O=C(Nc1ccncc1)c1ccc(F)cc1,x,7,-1,0,5,-3
CCCC(=O)NC(c1ccc(N(C)C)cc1)c1ccc2cccnc2c1O (stereo not drawn),22,6,14,0,47*,3
O=C(NCC[C@H]1CC[C@@H](NC(=O)c2cnccn2)[C@@H](CO)O1)Nc1ccc(F)cc1,11,x,x,x,x,x
COc1ccc(S(=O)(=O)Nc2ccccc2C(=O)Nc2nc(-c3ccc(F)cc3)cs2)cc1OC,25,59*,-9,1,3,92*
Brc1cccc(C2Nc3cccc4cccc(c34)N2)c1,x,0,3,0,-13,13
COc1ccc(S(=O)(=O)N2CCCCCC2)cc1C(=O)OCc1cccc(OC)c1OC,5,21,x,0,46*,23
COc1ccc(-c2cc(C(=O)N3CCOCC3)no2)cc1OC,x,-29,6,0,-10,-20
C[C@@H]1CN([C@@H](C)CO)C(=O)c2cc(NC(=O)c3ccncc3)ccc2O[C@@H]1CN(C)S(=O)(=O)c1cn(C)cn1,8,x,x,x,x,x
CCCS(=O)(=O)c1ncc(Cl)c(C(=O)Nc2ccc(S(=O)(=O)Nc3ncccn3)cc2)n1,3,-18,-2,0,1,-1
CN(C)C(=O)C[C@H]1C[C@H]2c3cc(NC(=O)C4CCOCC4)ccc3O[C@H]2[C@H](CO)O1,9,x,x,x,x,x
SMILES,LGR2 inh,TROY signal inh,HSP90 inh,aDG glyco up,EBV LMP1 NFkB,TWEAK-Fn14 inh
O=[N+]([O-])c1ccc(/C=N/Nc2nc(-c3ccccc3)c3cc(Br)ccc3n2)o1,x,-20,2,0,17,35
CN1CCN(c2ccc(NC(=O)c3sc4ccccc4c3Cl)cc2)CC1,64*,60*,-1,1,13,-30
O=C(Cc1ccccc1)NC(Nc1cccc2ccccc12)C(Cl)(Cl)Cl (stereo not drawn),x,56*,2,0,-2,12
CC(C)(C)c1ccc(NC(=O)N2CCN(c3ccc([N+](=O)[O-])cn3)CC2)cc1,6,28,2,0,4,59*
COC(=O)c1c(-c2cccs2)csc1NC(=O)CN1CCOCC1,x,67*,3,0,-33,21
O=c1c2c(nc3cc(-c4ccccc4)[nH]n13)CCS2,x,21,-7,0,-22,13
O=C(CSc1nnc(-c2ccc(Cl)cc2)n1Cc1ccco1)Nc1ccc2c(c1)OCCO2,x,52*,-2,0,5,10
Cc1cccc(C(=O)n2c(=S)nc3ccccn32)c1,x,43,1,0,30,77*
Cc1nn(-c2ccccc2Cl)c(Cl)c1/C=N/Nc1nc2ccccc2s1,72*,95*,5,0,56*,108*
Cc1nn(-c2ccccc2)c(Cl)c1/C=N/NC(=O)OC(C)(C)C,-20,-42,-2,0,-12,8
Nc1c(C(=O)Nc2ccc(Cl)c(C(=O)O)c2)sc2nc3c(cc12)CCCC3,19,3,4,0,9,13
Oc1ccc(Br)cc1-c1nc2cnccn2c1NC1CCCC1,x,14,2,0,-8,62*
COC(=O)c1cc(OC)c(OC)cc1NCC(=O)Nc1ccc(C)cc1,50*,22,6,0,8,-1
CN(C)C(=O)c1c(NC(=O)c2ccco2)sc2c1CCCCC2,x,65*,10,2,6,30
CCCC(=O)Nc1ccc2c(c1)OC[C@@H](C)N(C(=O)CN(C)C)C[C@H](C)[C@@H](OC)CN(C)C2=O,-8,x,x,x,x,x
CCOC(=O)N1CCC(N2C(=O)c3ccccc3C2Nc2ccccc2C)CC1 (stereo not drawn),16,-14,-2,0,-5,4
C[C@H](CO)N1C[C@H](C)[C@@H](CN(C)Cc2ccc(C(=O)O)cc2)Oc2ccc(NC(=O)Nc3ccc(F)cc3)cc2C1=O,4,x,x,x,x,x
CNC(=O)C[C@@H]1CC[C@@H]2[C@H](COc3ccc(NC(=O)c4cnccn4)cc3C(=O)N2C)O1,3,x,x,x,x,x
Cc1c(C(c2cc3c(cc2Br)OCO3)c2c(C)n(C)n(-c3ccccc3)c2=O)c(=O)n(-c2ccccc2)n1C,-2,6,-1,0,12,64*
CC(=O)CC1c2cc(F)ccc2C=C(c2ccsc2)N1c1ccc(C#CC2(O)CCCCC2)cc1 (stereo not drawn),-23,-13,x,0,x,57*
CCCC1Cc2c(sc3nc(SC)nc(N)c23)CO1 (stereo not drawn),x,-24,0,0,6,68*
CN(C[C@H]1[C@H](c2ccccc2)[C@@H](CO)N1CC1CC1)C(=O)c1ccc(F)cc1,19,x,x,x,x,x

# High-throughput results (PubChem)
